Assay results taken from paper PMC5349851, “Combinatorial bZIP dimers display complex DNA-binding specificity landscapes”.

Assays:
Assay in all cases: SELEX-seq (CSI, HT-SELEX, round 3); SELEX-seq: 1x PBS (10 mM phosphate, 137 mM NaCl, 2.7 mM KCl) pH 7.6, 2.5 mM DTT, 50 ng/ul poly dI-dC, 0.1% BSA, 50 nM biotinylated bZIP (1:3 with partner for heterodimers), 100 nM library, room temperature, 1 h, 3 rounds; high values mean tight binding
Settings in all cases: protein: recombinant;recombinant; copies: 1;1; dsDNA, one strand shown
JUNB;DBP = target: T1, JUNB;DBP (Homo sapiens;Homo sapiens, UniProt P17275;Q10586 259-332;246-324, |)
T1 sequence 1: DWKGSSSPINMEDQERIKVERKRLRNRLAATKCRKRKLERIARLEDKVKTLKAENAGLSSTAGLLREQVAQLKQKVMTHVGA
T1 sequence 2: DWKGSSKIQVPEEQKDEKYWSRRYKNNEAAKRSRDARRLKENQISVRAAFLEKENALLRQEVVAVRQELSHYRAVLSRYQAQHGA

BATF;ATF3 = target: T2, BATF;ATF3 (Homo sapiens;Homo sapiens, UniProt Q16520;P18847 17-90;77-150, |)
T2 sequence 1: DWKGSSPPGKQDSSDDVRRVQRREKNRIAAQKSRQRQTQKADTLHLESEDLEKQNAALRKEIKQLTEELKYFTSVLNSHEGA
T2 sequence 2: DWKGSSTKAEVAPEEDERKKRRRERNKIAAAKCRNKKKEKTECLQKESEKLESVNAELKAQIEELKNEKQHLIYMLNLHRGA

BATF;CEBPA = BATF;CEBPA (Homo sapiens;Homo sapiens, UniProt Q16520;P49715 17-90;273-345, |)
Sequence of BATF;CEBPA (P49715 other isoform, or with tags, fused parts or gaps |): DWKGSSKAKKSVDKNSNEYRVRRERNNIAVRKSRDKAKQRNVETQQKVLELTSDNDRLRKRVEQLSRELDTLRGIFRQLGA

FOSL1;ATF3 = target: T3, FOSL1;ATF3 (Homo sapiens;Homo sapiens, UniProt P15407;P18847 96-169;77-150, |)
T3 sequence 1: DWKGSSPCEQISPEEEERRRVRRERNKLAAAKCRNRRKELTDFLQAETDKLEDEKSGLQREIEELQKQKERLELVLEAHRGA
T3 sequence 2: T2 sequence 2

FOSL1;CEBPA = FOSL1;CEBPA (Homo sapiens;Homo sapiens, UniProt P15407;P49715 96-169;273-345, |)
FOSL1;JUN = FOSL1;JUN (Homo sapiens;Homo sapiens, UniProt P15407;P05412 96-169;243-316, |)
FOSL1;BATF3 = target: T4, FOSL1;BATF3 (Homo sapiens;Homo sapiens, UniProt P15407;Q9NR55 96-169;26-99, |)
T4 sequence 1: T3 sequence 1
T4 sequence 2: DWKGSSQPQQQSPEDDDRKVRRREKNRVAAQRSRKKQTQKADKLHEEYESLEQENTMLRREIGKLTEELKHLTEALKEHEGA

FOS;ATF3 = FOS;ATF3 (Homo sapiens;Homo sapiens, UniProt P01100;P18847 128-201;77-150, |)
Sequence of FOS;ATF3 (P01100 other isoform, or with tags, fused parts or gaps |, chain 1 of 2, one chain of several): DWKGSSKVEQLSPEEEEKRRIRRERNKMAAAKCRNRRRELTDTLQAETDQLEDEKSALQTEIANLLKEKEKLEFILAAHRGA

FOS;ATF4 = FOS;ATF4 (Homo sapiens;Homo sapiens, UniProt P01100;P18848 128-201;269-346, |)
Sequence of FOS;ATF4 (P01100 other isoform, or with tags, fused parts or gaps |, chain 1 of 2): as the sequence (P01100 other isoform, or with tags, fused parts or gaps |, chain 1 of 2, one chain of several) above
Sequence of FOS;ATF4 (P18848 other isoform, or with tags, fused parts or gaps |, chain 2 of 2): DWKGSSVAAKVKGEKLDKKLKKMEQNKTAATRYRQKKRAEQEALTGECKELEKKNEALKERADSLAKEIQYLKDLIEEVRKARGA

FOS;BATF3 = FOS;BATF3 (Homo sapiens;Homo sapiens, UniProt P01100;Q9NR55 128-201;26-99, |)
Sequence of FOS;BATF3 (P01100 other isoform, or with tags, fused parts or gaps |): as the sequence (P01100 other isoform, or with tags, fused parts or gaps |, chain 1 of 2, one chain of several) above

Sequence: ATGACGTCAT
- binding signal (JUNB;DBP): 1 relative CSI intensity (max = 1)
- binding signal (BATF;ATF3): 0.113 relative CSI intensity (max = 1)
- binding signal (BATF;CEBPA): 0.00178 relative CSI intensity (max = 1)
- binding signal (FOSL1;ATF3): 0.156 relative CSI intensity (max = 1)
- binding signal (FOSL1;CEBPA): 0.261 relative CSI intensity (max = 1)
- binding signal (FOSL1;JUN): 0.478 relative CSI intensity (max = 1)
- binding signal (FOSL1;BATF3): 0.282 relative CSI intensity (max = 1)
- binding signal (FOS;ATF3): 0.117 relative CSI intensity (max = 1)
- binding signal (FOS;ATF4): 1 relative CSI intensity (max = 1)
- binding signal (FOS;BATF3): 1 relative CSI intensity (max = 1)

Sequence: ATGATGCAAT
- binding signal (JUNB;DBP): 0.0471 relative CSI intensity (max = 1)
- binding signal (BATF;CEBPA): 0.0115 relative CSI intensity (max = 1)
- binding signal (FOSL1;ATF3): 0.00412 relative CSI intensity (max = 1)
- binding signal (FOSL1;CEBPA): 0.368 relative CSI intensity (max = 1)
- binding signal (FOSL1;JUN): 0.00257 relative CSI intensity (max = 1)
- binding signal (FOSL1;BATF3): 0.00287 relative CSI intensity (max = 1)
- binding signal (FOS;ATF3): 0.0114 relative CSI intensity (max = 1)
- binding signal (FOS;ATF4): 0.00384 relative CSI intensity (max = 1)

Sequence: ATGACGGAAT
- binding signal (JUNB;DBP): 0.0141 relative CSI intensity (max = 1)
- binding signal (BATF;ATF3): 0.019 relative CSI intensity (max = 1)
- binding signal (FOSL1;ATF3): 0.0493 relative CSI intensity (max = 1)
- binding signal (FOSL1;CEBPA): 0.00381 relative CSI intensity (max = 1)
- binding signal (FOSL1;JUN): 0.00225 relative CSI intensity (max = 1)
- binding signal (FOS;ATF3): 0.0362 relative CSI intensity (max = 1)
- binding signal (FOS;ATF4): 0.00272 relative CSI intensity (max = 1)

Sequence: CCTGACGTCA
- binding signal (JUNB;DBP): 0.0067 relative CSI intensity (max = 1)
- binding signal (BATF;ATF3): 0.0203 relative CSI intensity (max = 1)
- binding signal (FOSL1;ATF3): 0.0517 relative CSI intensity (max = 1)
- binding signal (FOSL1;CEBPA): 0.00677 relative CSI intensity (max = 1)
- binding signal (FOSL1;JUN): 0.00953 relative CSI intensity (max = 1)
- binding signal (FOSL1;BATF3): 0.0211 relative CSI intensity (max = 1)
- binding signal (FOS;ATF3): 0.0295 relative CSI intensity (max = 1)
- binding signal (FOS;ATF4): 0.0251 relative CSI intensity (max = 1)
- binding signal (FOS;BATF3): 0.0279 relative CSI intensity (max = 1)

Sequence: ATGACGTAAT
- binding signal (JUNB;DBP): 0.727 relative CSI intensity (max = 1)
- binding signal (BATF;ATF3): 0.0836 relative CSI intensity (max = 1)
- binding signal (BATF;CEBPA): 0.00231 relative CSI intensity (max = 1)
- binding signal (FOSL1;ATF3): 0.0529 relative CSI intensity (max = 1)
- binding signal (FOSL1;CEBPA): 0.208 relative CSI intensity (max = 1)
- binding signal (FOSL1;JUN): 0.0392 relative CSI intensity (max = 1)
- binding signal (FOSL1;BATF3): 0.0576 relative CSI intensity (max = 1)
- binding signal (FOS;ATF3): 0.0389 relative CSI intensity (max = 1)
- binding signal (FOS;ATF4): 0.0605 relative CSI intensity (max = 1)
- binding signal (FOS;BATF3): 0.0787 relative CSI intensity (max = 1)

Sequence: ATGACGCAAT
- binding signal (JUNB;DBP): 0.162 relative CSI intensity (max = 1)
- binding signal (BATF;ATF3): 0.0223 relative CSI intensity (max = 1)
- binding signal (BATF;CEBPA): 0.00768 relative CSI intensity (max = 1)
- binding signal (FOSL1;ATF3): 0.0466 relative CSI intensity (max = 1)
- binding signal (FOSL1;CEBPA): 0.765 relative CSI intensity (max = 1)
- binding signal (FOSL1;JUN): 0.0151 relative CSI intensity (max = 1)
- binding signal (FOS;ATF3): 0.0598 relative CSI intensity (max = 1)
- binding signal (FOS;ATF4): 0.0149 relative CSI intensity (max = 1)
- binding signal (FOS;BATF3): 0.00954 relative CSI intensity (max = 1)
